High-throughput results deposited in PubChem BioAssay by National Center for Advancing Translational Sciences (NCATS).
KB-3-1 cytotox: KB-3-1 parental cell cytotoxicity. KB-3-1 viability, CellTiter-Glo ATP luminescence, 72 h. Potency, µM (top dose mostly 46.1 µM), most hits filed as cytotoxic. 400,000 compounds, 1.4% hits; note: % is set by controls: 0 for no effect and ±100 for the full control effect; nearly all actives have a fitted effect of over 60% in size
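Luminescent ATP read-out (CellTiter-Glo) measures survival of drug-naive KB-3-1 cells after 72 h compound exposure at 37 °C. Titration series was screened from lowest to highest concentration, with DMSO vehicle plates as background controls.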
HT1080 IDH1KD tx: toxicity to HT-1080 IDH1 knockdown cells (counter line) | HT-1080 IDH1 knockdown viability, ATP luminescence, 48 h | Potency, µM (highest dose often 46.1 µM), for inactives: at the top dose activity, negative = toxicity, most hits filed as cytotoxic | 360,000 compounds, 2% hits | AID 686971;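 note: 0% = DMSO wells and -100% = cell-free medium wells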
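Viability of IDH1-knockdown HT-1080 fibrosarcoma cells was assessed by CellTiter-Glo after 48 h at 37 °C with titrated compound; concentration-effect curves were classified by fit quality and response size.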
TGFb SMAD3 inh: blocks TGF-b signaling; HepG2 CAGA-GFP TGF-b/SMAD3 reporter, GFP fluorescence, 18 h; TGF-beta stimulated, 500 pg/mL final; Potency, µM (highest dose often 46.1 µM), inactives show top-dose activity, negative = inhibition, hits mostly inhibitors; 410,000 compounds, 1.2% hits; AID 588855; note: % is set by controls: 0 for no effect and ±100 for the full control effect; nearly all actives have a fitted effect of over 65% in size
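HEPG2 CAGA-GFP, 1000 cells/well; 2 h settle, 37 C; cpd via pin tool; TGF-b 500 pg/mL final; 18 h, 37 C; GFP imaging ex488/em500-530; %Activity normalised to -TGF-b and +DMSO controls; CRC fit, curve class.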
HepG2 tox: kills HepG2 cells in TGF-b inhibitor counter-screen | HepG2 CAGA-GFP viability, ATP luminescence, 18 h | Potency, µM (titrated, usually from 46.1 µM), for inactives: at the top dose activity change, negative = cytotoxicity, most hits filed as cytotoxic | 410,000 compounds, 0.76% hits | AID 588856
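CellTiter-Glo luminescence gave cytotoxicity after 18 hours at 37 degrees C. The cells were HepG2 CAGA-GFP in 1% FBS DMEM, stimulated with 500 pg/mL TGF-beta after compound addition. %Activity was normalised to no-cell wells (complete cell-killing) and DMSO (no toxicity), and curves were fitted and classified.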
HT1080-NT tox: kills 2HG-producing HT-1080-NT fibrosarcoma cells. Potency, µM (top dose mostly 46.1 µM), for inactives: at the top dose activity, negative = less viability, most hits filed as cytotoxic. 360,000 compounds, 1.6% hits. HT-1080-NT fibrosarcoma viability, CellTiter-Glo ATP luminescence, 48 h;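 note: NT is the 2HG producing partner of a matched IDH1 knockdown line; 0% = DMSO-treated cells and -100% = media-only wells without cells; nearly all actives have a fitted effect of over 55% in size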
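Read-out is CellTiter-Glo luminescence after 10 minutes at room temperature, following 48 hours' compound treatment of HT-1080-NT cells (750 cells/well, RPMI, 5% FBS, 37 degrees C).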
KB-V1 cytotox: kills drug-selected multidrug resistant KB-V1 cells | KB-V1 MDR cells viability, CellTiter-Glo, 72 h | Potency, µM (highest dose often 46.1 µM), hits mostly cytotoxic | 400,000 compounds, 3.4% hits | AID 1347076; note: % is set by controls: 0 for no effect and ±100 for the full control effect; nearly all actives have a fitted effect of over 60% in size
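qHTS viability screen in drug-selected KB-V1 MDR cells: 72 h compound treatment at 37 degrees C, ATP luminescence end point.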
Numbers without * were called inactive; i = inactive; ? = inconclusive; . = no result given. The list is not random: actives were taken first. Their share in the collection is about 6.6%. Calls come from the whole dose curve; as a rule, active = well fitted curve in the direction sought with a large enough effect; inconclusive = small, poorly fitted or top-dose-only effect, or another doubt; inactive = no such curve, though single readings can be large; an effect the other way counts as inactive or inconclusive. Potency is the fitted concentration of half-maximal effect.

SMILES	KB-3-1 cytotox	HT1080 IDH1KD tx	TGFb SMAD3 inh	HepG2 tox	HT1080-NT tox	KB-V1 cytotox
O=C(COc1ccccc1)Nc1nc(-c2cccs2)cs1	i	-7%	-18%	-8%	-8%	i
COc1ccc(CNC(=O)[C@@H]2CC=C[C@@H]3CCN(Cc4ccccc4)C(=O)[C@@H]32)cc1	i	11%	-11%	-18%	-2%	?
O=c1oc2ccccc2cc1-c1cn2ccccc2n1	i	23µM*	9%	-43%	26µM*	?
Cc1ccc2ncc(C(=O)Nc3cccc(C(F)(F)F)c3)c(=O)n2c1	i	.	7%	4%	.	?
COc1cccc(CN(C)C(=O)C(CCSC)NS(=O)(=O)c2ccc3c(c2)OCCO3)c1OC (centres undefined)	i	-16%	0%	-8%	?	15µM*
Cc1ccc(C(=O)Nc2sc3c(c2C(=O)O)CCCCC3)o1	16µM*	18µM*	-7%	-62%	21µM*	?
CC12CCC(C(=O)N3CCCc4ccccc43)(CC1=O)C2(C)C (centres undefined)	i	4%	-16%	-13%	4%	16µM*
CCOC(=O)c1cc2c(=O)n3ccccc3nc2n(CCOC)c1=NC(=O)C(C)(C)C	i	1%	1%	7.9µM*	6%	i
N#Cc1c(NC(=O)CS(=O)(=O)c2ccc(Cl)cc2)sc2c1CCCCC2	i	.	0%	-30%	.	i
O=C(NC(NNc1ccc([N+](=O)[O-])cc1)(C(F)(F)F)C(F)(F)F)c1ccccc1Cl	i	-20%	?	-22%	-12%	i
CC[C@@H](C)[C@@H](C(=O)N1CCN(C(=O)OC(C)(C)C)CC1)n1cc(CCCCNC(=O)OC(C)(C)C)nn1	?	-2%	-8%	-5%	-2%	21µM*
Cc1ccc(Nc2sc(C(=O)c3ccccc3)c(N)c2C(N)=O)cc1	i	.	2%	-28%	.	i
COC(=O)Cn1cnc2c(Cl)nc(F)nc21	i	-20%	-13%	1%	-15%	i
O=S(=O)(NC1CCCC1)c1ccc(F)cc1F	i	9%	2%	2%	15%	i
Cc1ccc(C)c(-n2nnc(-c3nc(-c4ccccc4C)no3)c2C)c1	.	.	-1%	-4%	.	.
Cc1ccccc1Cn1c2ccccc2c2cnn(CC(=O)NCCc3ccc(Cl)cc3)c(=O)c21	i	.	1%	-10%	.	i
Cc1ccc(-n2ncc(C(=O)Nc3ccc4c(c3)OCCO4)c2C2CCN(C(=O)OC(C)(C)C)CC2)cc1C	i	.	-4%	2%	.	i
Cc1ccc(-c2nc(CCN3C(=O)c4ccccc4C3=O)cs2)cc1	i	10µM*	41%	-16%	?	13µM*
Cc1cccc(CCN(C(=O)c2snc(C(N)=O)c2N)C(C(=O)NCC2CCCO2)c2ccc(F)cc2)c1 (centres undefined)	i	-29%	12%	-4%	-1%	21µM*
CCCOc1ccc(C(=O)Nc2ccc(-c3cc4ccccc4oc3=O)c(C)c2)cc1	10µM*	.	-28%	-22%	.	?
CCN1C/C(=C\c2cccc([N+](=O)[O-])c2)C(=O)/C(=C/c2cccc([N+](=O)[O-])c2)C1	0.92µM*	2.3µM*	?	-51%	4.1µM*	?
COc1ccc(NC(=O)c2cnc[nH]2)cc1	?	.	-7%	-54%	.	i
O=C(N[C@@H]1C/C=C\C[C@H](CC(=O)N(CCO)Cc2ccccc2)C(=O)NC[C@@H](c2ccccc2)OC1=O)OCC1c2ccccc2-c2ccccc21	i	?	7.9µM*	-66%	?	i
Cc1nc2c(nc1C)C(=O)c1ccccc1C2=O	16µM*	18µM*	2.2µM*	3.5µM*	?	9.2µM*
Cc1c(Cl)cccc1Nc1nc(N)nc(CSc2ncccn2)n1	i	?	1%	-26%	?	18µM*
COc1ccc(-c2c(C#N)c(SCC(=O)c3cc4ccccc4oc3=O)nc(C)c2C(=O)Nc2ccccc2)cc1	18µM*	-2%	?	-26%	2%	?
